TDP1 cell noCPT: qHTS for Inhibitors of human tyrosyl-DNA phosphodiesterase 1 (TDP1): qHTS in cells in absence of CPT. DT40 Tdp1-/- hTDP1 cells, no CPT, ATP luminescence, 48 h. Potency, µM (top dose mostly 46.2 µM), actives largely listed as inhibitors. hit rate 15% among 420,000; further: nearly all actives have a fitted effect of over 55% in size
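Chicken DT40 Tdp1-/- cells complemented with human TDP1, screened without camptothecin (DMSO vehicle only), 400 cells/well. Compounds pin-transferred, cells incubated at 37 °C for at least 48 hr. Growth read as ATP-dependent luminescence (CellTiter-Glo, 30 min at RT).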
IL1B secr inh: qHTS for Inhibitors of Inflammasome Signaling: IL-1-beta AlphaLISA Primary Screen; THP-1 LPS/ATP IL-1B secretion, AlphaLISA, 16 h; active compounds read low; activity change, % at 57.5 µM; AID 743279, 2014; hit rate 4.7% among 360,000; in the data active means activity change below about -50%; inconclusive means mostly about -30% to -49%
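Secreted IL-1B measured by AlphaLISA bead assay after 16 h compound exposure of THP-1 cells; compounds (final up to 57.5 uM) added 1 h before LPS (250 ng/mL) and ATP (1.25 mM) stimulation; lower signal means less secretion.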
HT1080-NT tox: qHTS for induction of synthetic lethality in tumor cells producing 2HG: qHTS for the HT-1080-NT fibrosarcoma cell line. HT-1080-NT fibrosarcoma viability, CellTiter-Glo ATP luminescence, 48 h. Potency, µM (series often up to 46.1 µM), actives largely listed as cytotoxic. hit rate 1.6% among 360,000;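 further: NT is the 2HG producing partner of a matched IDH1 knockdown line; nearly all actives have a fitted effect of over 55% in size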
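A 48-hour cytotoxicity screen used HT-1080-NT cells plated 2 hours before compound delivery. ATP-based CellTiter-Glo luminescence measured viability, normalized to DMSO and no-cell controls.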
HT1080 IDH1KD tx: qHTS for induction of synthetic lethality in tumor cells producing 2HG: qHTS for the HT-1080-IDH1KD cell line; HT-1080 IDH1 knockdown viability, ATP luminescence, 48 h; Potency, µM (doses to about 46.1 µM), actives largely listed as cytotoxic; hit rate 2% among 360,000; AID 686971, 2013
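% activity derives from luminescence (CellTiter-Glo), normalised to DMSO and no-cell wells. HT-1080-IDH1KD cells, 750/well, had 48 h compound exposure at 37 °C.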
TDP1 cell CPT: qHTS for Inhibitors of human tyrosyl-DNA phosphodiesterase 1 (TDP1): qHTS in cells in presence of CPT | chicken DT40 Tdp1-/-;hTDP1 cells + 20 nM CPT, ATP luminescence, 48 h | AID 686979, 2013 | hit rate 12% among 420,000 | Potency, µM (top dose mostly 46.2 µM), actives largely listed as inhibitors; further: nearly all actives have a fitted effect of over 55% in size
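Chicken DT40 Tdp1-/- cells complemented with human TDP1, 400 cells/well, exposed to compounds plus 20 nM camptothecin for at least 48 h at 37 C; viability read as ATP content by CellTiter-Glo luminescence.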
Of the large screens only hits and unclear results are named; the others gave an inactive call. This is a sample that favours compounds with a hit; in the whole collection about 19% have one here. Unless noted, the call rests on the fitted dose curve; in most records, active means well fitted curve in the direction sought with a large enough effect; inconclusive means small, poorly fitted or top-dose-only effect, or another doubt; inactive means no such curve, though single readings can be large; an effect the other way counts as inactive or inconclusive.

CCOc1ccc(C(=O)Nc2cc(S(=O)(=O)Nc3ccccc3Cl)ccc2N2CCOCC2)cc1	TDP1 cell noCPT inconclusive, TDP1 cell CPT inconclusive
CC(=O)NCC(=O)NC1CCCc2c1cnn2-c1ccc(C(C)(C)C)cc1 (configuration not stated)	TDP1 cell noCPT 4.1µM
COc1cc2c(cc1OC)CN(Cc1ccc(C)cc1)CC2	none
N/C(=N/O)c1ccccc1N1CCC(Cc2ccccc2)CC1	TDP1 cell noCPT 14.6µM, TDP1 cell CPT inconclusive
Cc1ccc2nc(C(C)(C)C)c(Cc3cccc(Cl)c3)n2c1	TDP1 cell noCPT 18.4µM, HT1080-NT tox 16.4µM, HT1080 IDH1KD tx inconclusive, TDP1 cell CPT 16.4µM
C[C@H]1O[C@H](O[C@H]2[C@H](O)[C@@H](O)[C@@H](O[C@H]3[C@H](O)[C@@H](O)[C@H](O)O[C@@H]3CO)O[C@@H]2CO)[C@H](O)[C@@H](O)[C@@H]1N[C@H]1C=C(CO)[C@@H](O)[C@H](O)[C@H]1O	none (no result: IL1B secr inh, HT1080-NT tox, HT1080 IDH1KD tx)
CN(CCOc1ccccc1)C(=O)c1cc(S(=O)(=O)N2CCCCC2)ccc1Cl	TDP1 cell noCPT inconclusive, IL1B secr inh -65.2, TDP1 cell CPT inconclusive
CN(CC(=O)NCc1ccncc1)S(=O)(=O)c1ccc(F)cc1	IL1B secr inh inconclusive
CC(O)CNC12CC3CC(CC(C3)C1)C2 (configuration not stated)	none
CCCCCc1c(-c2ccc(Br)cc2)ncn1CCc1ccccc1OC	TDP1 cell noCPT 4.61µM, IL1B secr inh -82.5, HT1080-NT tox 16.4µM, HT1080 IDH1KD tx 20.6µM, TDP1 cell CPT 6.51µM
O=C(NCc1ccc(F)cc1)C(=O)NCC1CCCN1S(=O)(=O)c1ccccc1 (configuration not stated)	TDP1 cell noCPT inconclusive
Cc1cc(NC(=O)CSc2nc(C(C)C)nc3sc(C)c(C)c23)no1	none
COc1cccc(/C=N/Nc2snc(SC)c2C#N)c1O	TDP1 cell noCPT 2.6µM, IL1B secr inh inconclusive, HT1080-NT tox inconclusive, HT1080 IDH1KD tx inconclusive, TDP1 cell CPT 2.9µM
COc1ccc(C(=O)NCCS(=O)(=O)NCc2ccc(F)cc2)cc1	none
CCCNC(=O)c1cc(C2CCCN(C(=O)C3CCCCC3)C2)on1 (configuration not stated)	HT1080 IDH1KD tx inconclusive
COc1ccc2c(c1)CC/C(=C\C=C\c1ccccc1OC)C2=O	TDP1 cell noCPT inconclusive, TDP1 cell CPT inconclusive
Clc1nssc1=Nc1nncs1	TDP1 cell noCPT 7.3µM, IL1B secr inh -73, TDP1 cell CPT 5.8µM
CCCn1c(C)cc(C(=O)COC(=O)CN=C2NS(=O)(=O)c3ccccc32)c1C	TDP1 cell CPT inconclusive
N#Cc1cc2[nH]c3ccccc3c2[n+](-c2ccc([N+](=O)[O-])cc2)c1N	TDP1 cell noCPT inconclusive, IL1B secr inh -97
COc1ccc(NC(=O)CCCNC(=O)c2ccc(Cl)cc2)cc1S(=O)(=O)N1CCOCC1	none
O=C(Cn1cc(S(=O)(=O)Cc2ccc([N+](=O)[O-])cc2)c2ccccc21)N1CCOCC1	none
COC(=O)C1=C(C(=O)OC)[C@@H]2N(C)c3ccc(OC)cc3[C@@]23C[C@@H](C(=O)OC)N(C(=O)c2cccs2)C3=N1	none
COc1ccc(NS(=O)(=O)c2ccc3c(c2)CC(C)N3C(=O)C2CCC2)cc1OC (configuration not stated)	TDP1 cell noCPT 0.651µM, TDP1 cell CPT 1.03µM (no result: IL1B secr inh, HT1080-NT tox, HT1080 IDH1KD tx)
O=C1CC(=Nc2ccc([N+](=O)[O-])cc2)NN1c1c(Cl)cc(Cl)cc1Cl	TDP1 cell noCPT 26µM, IL1B secr inh -74, TDP1 cell CPT inconclusive
COc1ccc(N(CC(=O)Nc2ccc(OC)cc2OC)S(=O)(=O)c2ccccc2)cc1	TDP1 cell noCPT 18.4µM, HT1080 IDH1KD tx inconclusive, TDP1 cell CPT 23.1µM
CN1c2ccsc2C(O)=C(C(=S)Nc2ccc(F)c(Cl)c2)S1(=O)=O	TDP1 cell noCPT inconclusive, HT1080 IDH1KD tx inconclusive, TDP1 cell CPT inconclusive
COC(=O)C1CC(O)CN1C(=O)NC1CCCCC1 (configuration not stated)	TDP1 cell noCPT inconclusive
O=C(Cc1c(Cl)cccc1Cl)N1CCN(S(=O)(=O)c2cccs2)CC1	TDP1 cell noCPT inconclusive, TDP1 cell CPT 21µM
N=C1C(c2nc3ccccc3s2)=C(O)CN1Cc1ccccc1	TDP1 cell noCPT 4.61µM, HT1080-NT tox inconclusive, HT1080 IDH1KD tx inconclusive, TDP1 cell CPT 7.31µM
c1ccc2c(c1)nc1n2CCC1	TDP1 cell CPT inconclusive
Cn1c(NCCCN2CCOCC2)nc2c1c(=O)n(Cc1ccc(Cl)cc1Cl)c(=O)n2C	TDP1 cell noCPT inconclusive, TDP1 cell CPT 23µM
O=C(CCS(=O)(=O)c1ccc(Cl)cc1)Nc1nnc(-c2cccs2)o1	TDP1 cell noCPT 16µM, TDP1 cell CPT 16µM
Cc1cccc(C(C(=O)NCc2ccc(F)cc2)N(C(=O)c2csnn2)C2CC2)c1 (configuration not stated)	TDP1 cell noCPT inconclusive
COc1ccc(-n2nnnc2C(c2ccccc2OC(F)(F)F)N2CCN(C/C=C/c3ccccc3)CC2)cc1 (configuration not stated)	TDP1 cell noCPT 16µM, TDP1 cell CPT 23µM
Cc1cccc(CSCCNC(=S)Nc2ccccc2)c1	TDP1 cell noCPT 18µM, IL1B secr inh inconclusive, TDP1 cell CPT inconclusive
CC1CN(C(=O)CSc2nnc(CNC(=O)c3ccc(S(=O)(=O)N(C)C)cc3)o2)CC(C)O1 (configuration not stated)	none
CN1CCCN(C(c2ccccc2)c2ccc(Cl)cc2)CC1 (configuration not stated)	TDP1 cell noCPT 5.96µM, HT1080-NT tox 18.4µM, HT1080 IDH1KD tx 18.4µM, TDP1 cell CPT inconclusive
N#Cc1ccc(CN2CCC3(CC2)CCN(C(=O)c2cc(C(F)(F)F)cc(C(F)(F)F)c2)CC3)cc1	TDP1 cell noCPT 13µM, TDP1 cell CPT 23µM (no result: IL1B secr inh, HT1080-NT tox, HT1080 IDH1KD tx)
CCOC(=O)N1CCN(C(=O)C2CCCN(S(=O)(=O)c3ccc(F)cc3)C2)CC1 (configuration not stated)	TDP1 cell CPT inconclusive
COCC(C)n1c(SCC(=O)Nc2cccnc2Cl)nc2ccccc2c1=O (configuration not stated)	TDP1 cell noCPT inconclusive
O=S(=O)(c1ccccc1Cl)N1CCN(c2nc(-c3cccs3)nc3ccccc23)CC1	TDP1 cell noCPT 10µM, TDP1 cell CPT 7.94µM (no result: IL1B secr inh)
CC(=O)C1=C(C)N(c2ccccc2)C(=O)C1(NS(=O)(=O)c1ccc(N)cc1)C(F)(F)F (configuration not stated)	none
COc1ccc(CCNC(=O)CCCn2nc(C)c([N+](=O)[O-])c2C)cc1OC	none

High-throughput results as filed in PubChem.
